# Experimental data published in PubChem BioAssay.
# Calls of active or inactive are those of the source.
# Key:
# Albumin (Bos taurus) = Albumin (Bos taurus) (UniProt P02769); assay: bovine serum albumin binders on microarray, profiling panel, artefact control for SMM control protein annotation, biochemical, small-molecule microarray, Alexa647 label, 635/667 nm fluorescence (AID 1118); details: BSA-A647 binding, fluorescence 635 nm, higher = more signal;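 also: score merges 667 nm emission intensity and signal-to-noise per printed compound spot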
# [1] = small-molecule microarray binders of probe aXIP, primary screen, biochemical, NeuroSMM set, 635/667 nm fluorescence (AID 1119); details: higher = more signal, called active from +8 up or from −8 down;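 also: probe is the protein aXip251-270 applied at 1 µg/mL to compound-printed slides; binding of probe to printed compounds measured as 667 nm fluorescence plus signal to noise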
# [2] = small-molecule binders of probe aNOTCH3, primary screen, biochemical, small-molecule microarray, 635/667 nm fluorescence (AID 1120); details: higher = more signal;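 also: probe is a biotin-tagged antibody raised against NOTCH3 rather than NOTCH3 protein; score merges spot fluorescence near 667 nm with spot signal to noise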
# [3] = small-molecule binders of probe aNOTCH2, primary screen, biochemical, small-molecule microarray, 635/667 nm fluorescence (AID 1121); details: higher = more signal;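 also: score merges feature fluorescence read at 667 nm with its signal to noise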
# [4] = target: Carbonic anhydrase 2 (Homo sapiens) (UniProt P00918); assay: CAII small-molecule binders, profiling panel, biochemical, small-molecule microarray, Alexa647-labelled CAII (AID 1122); details: CAII-A647 binding fluorescence, higher = more signal
# [5] = COS7 lysate on small-molecule microarray, probe aHis, 635 nm (AID 1123); details: COS7 cell lysate, fluorescence, higher = more signal;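 also: z-score combines 667nm fluorescence intensity with signal-to-noise per printed compound spot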
# [6] = compound binding in COS7 lysate, probe aLAP1, primary screen, cell lysate, small-molecule microarray (AID 1124); details: probe aLAP1, fluorescence, higher = more signal;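 also: lysate comes from COS7 cells expressing LAP1 and is applied at 0.3 µg/mL; score merges spot fluorescence near 667 nm with signal-to-noise over triplicate slides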
# Sam68 (KHDRBS1) = assay: Sam68 small-molecule binders, primary screen, biochemical, small-molecule microarray, 635 nm fluorescence (AID 1125); details: small-molecule microarray binding, higher = more signal;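 also: score merges 667 nm channel intensity with signal to noise over triplicate slides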
# [7] = test system: Chordin-like protein 2 (CHRDL2); assay: CHRDL2 small-molecule binders, primary screen, biochemical, small-molecule microarray, 635 nm fluorescence (AID 1126); details: small-molecule microarray binding, fluorescence 635 nm; higher = more signal;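 also: printed compound slides probed with Chrdl2 protein at 4 µg/mL for 1 h at 4 C; score merges 667 nm emission intensity with signal to noise over three replicate slides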
# [8] = target: Concanavalin-A (Canavalia ensiformis) (UniProt P02866); assay: ConA small-molecule binders, primary screen, artefact control for SMM control protein annotation, biochemical, small-molecule microarray, Alexa647 label, 635 nm (AID 1127); details: ConA-A647 binding fluorescence, higher = more signal;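 also: z combines 667 nm emission intensity with signal-to-noise across three replicate slides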
# [9] = anti-His antibody binders, primary screen, artefact control for SMM control protein annotation, biochemical, small-molecule microarray, 635 nm fluorescence (AID 1128); details: anti-His Alexa647 antibody binding, higher = more signal;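 also: score merges feature fluorescence with signal-to-noise for each printed compound spot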
# [10] = test system: Human papillomavirus type 1a E7 protein (residues 1-88); assay: HPV1a E7 small-molecule binders, primary screen, biochemical, small-molecule microarray, residues 1-88, 635 nm (AID 1129); details: small-molecule microarray binding, fluorescence 635 nm; higher = more signal
# [11] = target: Focal adhesion kinase 1 (Homo sapiens) (UniProt Q05397); assay: small-molecule microarray binders of FAK, primary screen, biochemical, 635/667 nm fluorescence, BSA, DTT (AID 1130); details: PTK2 binding, 635 nm fluorescence, higher = more signal;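 also: composite of spot emission at 667 nm and signal to noise over triplicate slides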
# [12] = test system: Fibrinogen (Alexa647-labelled); assay: fibrinogen binders on compound microarrays, profiling panel, artefact control for SMM control-protein annotation, biochemical, small-molecule microarray, 635/667 nm fluorescence (AID 1131); details: fibrinogen-A647 binding fluorescence, higher = more signal;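 also: z-score merges 667 nm fluorescence with per-spot signal-to-noise over triplicate slides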
# [13] = target: Follistatin (Homo sapiens) (UniProt P19883); assay: follistatin binders on small-molecule microarrays, primary screen, biochemical, small-molecule microarray, 635/667 nm fluorescence (AID 1132); details: FST binding, 635 nm fluorescence, higher = more signal
# [14] = target: Fibroblast growth factor 2 (Homo sapiens) (UniProt P09038); assay: FGF2 binders on small-molecule microarrays, primary screen, biochemical, small-molecule microarray, 635/667 nm fluorescence (AID 1133); details: small-molecule microarray binding, FGF2, fluorescence 635/667; higher = more signal
# [15] = mitochondrial membrane potential change in A549 cells, profiling panel, cell-based, JC-1 fluorescence, basal, 24 h, 100 nL (AID 1138); details: higher = more signal;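 also: A549 lung adenocarcinoma cells under basal conditions with no added stimulus; test concentration not given here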
# Lefty1 = Lefty1 binders on small-molecule microarrays, primary screen, biochemical, small-molecule microarray, 635/667 nm fluorescence (AID 1139); details: small-molecule microarray binding, fluorescence 635/667; higher = more signal
# [16] = test system: wheat germ agglutinin (Triticum aestivum), Alexa647-labelled; assay: wheat germ agglutinin binders on compound microarrays, profiling panel, artefact control for SMM control-protein annotation, biochemical, small-molecule microarray, 635/667 nm fluorescence (AID 1140); details: WGA-A647 binding, 635 nm fluorescence, higher = more signal;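 also: score merges 667 nm feature emission with signal to noise over triplicate slides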
# [17] = target: Luciferin 4-monooxygenase (Photinus pyralis) (UniProt P08659); assay: firefly luciferase enzyme inhibitors, primary screen, biochemical, luminescence, purified enzyme, 2006 set (AID 1141); details: SteadyGlo luminescence, 30 min, higher = more signal, called active from +8 up or from −8 down;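 also: cell-free assay with purified firefly luciferase at 100 ng per well in PBS; test concentration not given here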
# Sequence of Luciferin 4-monooxygenase (Photinus pyralis) (P08659 whole entry, looked up): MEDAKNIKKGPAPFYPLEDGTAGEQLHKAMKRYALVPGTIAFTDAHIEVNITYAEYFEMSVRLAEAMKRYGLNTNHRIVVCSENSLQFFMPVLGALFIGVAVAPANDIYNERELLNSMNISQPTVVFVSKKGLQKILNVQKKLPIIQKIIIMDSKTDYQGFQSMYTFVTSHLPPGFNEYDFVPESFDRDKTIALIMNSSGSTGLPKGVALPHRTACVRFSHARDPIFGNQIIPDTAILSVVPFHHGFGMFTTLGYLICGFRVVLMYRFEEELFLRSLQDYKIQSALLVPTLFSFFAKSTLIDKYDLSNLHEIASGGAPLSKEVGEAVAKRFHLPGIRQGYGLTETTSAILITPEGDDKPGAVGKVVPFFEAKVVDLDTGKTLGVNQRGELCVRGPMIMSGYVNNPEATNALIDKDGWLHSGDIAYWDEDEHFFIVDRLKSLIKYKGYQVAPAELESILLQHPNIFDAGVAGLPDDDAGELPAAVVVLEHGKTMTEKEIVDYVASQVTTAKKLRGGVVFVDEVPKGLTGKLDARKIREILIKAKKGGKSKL
# Sequence of Focal adhesion kinase 1 (Homo sapiens) (Q05397 whole entry, looked up): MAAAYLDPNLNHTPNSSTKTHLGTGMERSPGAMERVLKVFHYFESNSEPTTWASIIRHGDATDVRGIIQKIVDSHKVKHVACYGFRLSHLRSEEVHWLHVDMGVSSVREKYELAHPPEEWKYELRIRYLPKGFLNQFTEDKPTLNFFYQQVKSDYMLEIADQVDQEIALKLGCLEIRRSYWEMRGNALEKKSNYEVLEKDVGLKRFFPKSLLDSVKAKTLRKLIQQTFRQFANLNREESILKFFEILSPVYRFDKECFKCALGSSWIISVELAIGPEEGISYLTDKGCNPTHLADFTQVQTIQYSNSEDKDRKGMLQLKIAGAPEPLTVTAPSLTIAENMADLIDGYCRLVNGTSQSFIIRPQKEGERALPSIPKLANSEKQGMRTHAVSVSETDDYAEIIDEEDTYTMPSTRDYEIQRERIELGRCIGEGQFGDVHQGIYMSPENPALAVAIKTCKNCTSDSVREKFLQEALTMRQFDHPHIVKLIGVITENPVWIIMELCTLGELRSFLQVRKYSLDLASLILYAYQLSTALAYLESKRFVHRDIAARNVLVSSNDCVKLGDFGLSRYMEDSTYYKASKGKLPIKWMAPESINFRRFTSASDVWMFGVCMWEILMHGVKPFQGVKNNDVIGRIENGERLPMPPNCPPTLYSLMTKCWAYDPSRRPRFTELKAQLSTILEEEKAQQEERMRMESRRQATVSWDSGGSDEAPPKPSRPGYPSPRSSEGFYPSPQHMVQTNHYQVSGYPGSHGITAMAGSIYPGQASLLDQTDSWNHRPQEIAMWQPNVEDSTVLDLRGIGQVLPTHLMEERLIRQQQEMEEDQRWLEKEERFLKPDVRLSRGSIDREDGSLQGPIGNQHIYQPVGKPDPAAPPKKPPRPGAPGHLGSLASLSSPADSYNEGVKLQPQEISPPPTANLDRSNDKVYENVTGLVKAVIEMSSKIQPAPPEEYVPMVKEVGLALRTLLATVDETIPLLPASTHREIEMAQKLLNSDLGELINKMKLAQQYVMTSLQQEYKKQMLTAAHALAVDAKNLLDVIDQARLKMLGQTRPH
# Sequence of Fibroblast growth factor 2 (Homo sapiens) (P09038 whole entry, looked up): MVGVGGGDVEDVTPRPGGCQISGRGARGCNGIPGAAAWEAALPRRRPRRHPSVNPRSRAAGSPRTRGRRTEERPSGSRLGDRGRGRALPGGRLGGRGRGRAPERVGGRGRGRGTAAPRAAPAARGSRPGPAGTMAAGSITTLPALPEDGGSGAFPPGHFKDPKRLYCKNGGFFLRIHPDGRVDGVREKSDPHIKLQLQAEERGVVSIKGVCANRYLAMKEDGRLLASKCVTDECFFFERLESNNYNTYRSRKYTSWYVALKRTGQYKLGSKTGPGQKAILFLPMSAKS
# Sequence of Albumin (Bos taurus) (P02769 whole entry, looked up): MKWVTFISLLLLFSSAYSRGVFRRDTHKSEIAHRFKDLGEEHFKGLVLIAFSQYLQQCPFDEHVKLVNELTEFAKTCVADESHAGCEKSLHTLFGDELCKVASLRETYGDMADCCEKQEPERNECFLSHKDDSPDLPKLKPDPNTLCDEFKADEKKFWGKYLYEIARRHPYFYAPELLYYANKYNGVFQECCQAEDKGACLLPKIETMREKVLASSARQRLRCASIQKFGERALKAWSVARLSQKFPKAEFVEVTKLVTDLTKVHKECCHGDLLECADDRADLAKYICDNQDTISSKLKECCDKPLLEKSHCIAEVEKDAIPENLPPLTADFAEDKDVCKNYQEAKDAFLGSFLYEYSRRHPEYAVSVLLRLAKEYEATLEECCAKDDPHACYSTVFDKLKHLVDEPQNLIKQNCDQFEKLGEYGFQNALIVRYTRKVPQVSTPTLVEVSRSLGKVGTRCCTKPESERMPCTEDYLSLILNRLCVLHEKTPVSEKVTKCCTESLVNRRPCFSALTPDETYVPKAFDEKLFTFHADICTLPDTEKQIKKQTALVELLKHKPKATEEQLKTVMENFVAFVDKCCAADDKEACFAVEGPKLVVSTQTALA
# Sequence of Follistatin (Homo sapiens) (P19883 whole entry, looked up): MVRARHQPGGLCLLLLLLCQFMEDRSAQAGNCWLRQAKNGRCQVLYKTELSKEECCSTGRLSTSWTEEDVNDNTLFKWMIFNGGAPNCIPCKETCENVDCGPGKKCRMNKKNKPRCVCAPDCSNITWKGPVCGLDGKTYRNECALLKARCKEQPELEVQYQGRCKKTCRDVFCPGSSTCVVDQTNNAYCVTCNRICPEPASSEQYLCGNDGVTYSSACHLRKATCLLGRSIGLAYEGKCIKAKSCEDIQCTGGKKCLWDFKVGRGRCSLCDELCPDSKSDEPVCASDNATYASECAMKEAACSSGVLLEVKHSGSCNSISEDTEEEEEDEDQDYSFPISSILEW
# Sequence of Concanavalin-A (Canavalia ensiformis) (P02866 whole entry, looked up): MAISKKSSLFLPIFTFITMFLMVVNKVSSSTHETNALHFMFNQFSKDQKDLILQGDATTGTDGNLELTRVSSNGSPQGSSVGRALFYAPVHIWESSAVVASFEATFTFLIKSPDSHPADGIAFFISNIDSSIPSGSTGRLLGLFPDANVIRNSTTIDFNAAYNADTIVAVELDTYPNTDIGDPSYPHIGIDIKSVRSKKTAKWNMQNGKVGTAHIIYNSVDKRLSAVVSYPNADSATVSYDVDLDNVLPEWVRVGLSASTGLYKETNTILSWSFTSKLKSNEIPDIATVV
Compound,composite z-score (Albumin (Bos taurus)),composite Z-score [1],composite z-score [2],composite z-score [3],composite z-score [4],composite z-score [5],composite z-score [6],composite z-score (Sam68 (KHDRBS1)),composite z-score [7],composite z-score [8],composite z-score [9],composite z-score [10],composite z-score [11],composite z-score [12],composite z-score [13],composite z-score [14],z-score [15],composite z-score (Lefty1),composite z-score [16],z-score [17]
CO[C@H]1O[C@H](CO)[C@@H](OC(=O)Nc2ccc(Br)cc2)[C@@H]2OC(=O)[C@H](Cc3cccc(Br)c3)C/C=C/C[C@@H](Cc3cccc(Br)c3)C(=O)O[C@@H]12,0.0911,0.106 (inactive),-0.0622,-0.129,0.275,0.112,-0.0838,-0.975,0.0113,0.365,0.144,-0.122,0.2,-0.538,0.585,0.268,1.37,0.647,0.616,0.671 (inactive)
COCCOC(=O)N1C(=O)[C@@]2(c3cc(C#CCCO)ccc31)[C@H](c1ccc(O)cc1)N1[C@H](c3ccccc3)[C@H](c3ccccc3)OC(=O)[C@H]1[C@@H]2C(=O)N1CCN(c2ncccn2)CC1,0.435,0.982 (inactive),1.28,0.51,0.183,2.92,0.782,1.29,0.677,1.16,1.34,1.25,1.26,0.959,1,0.986,0.00649,0.883,0.932,0.832 (inactive)
O=C(NCc1ccccc1)[C@@H]1c2ccccc2C(=O)N(C2Cc3ccccc3C2)[C@H]1c1ccc(CO)cc1,0.0732,0.0702 (inactive),0.0711,-0.0249,0.767,1.35,0.0541,0.958,-0.357,0.899,0.526,1.17,0.166,0.299,0.957,0.892,0.353,0.459,1.1,0.111 (inactive)
COCCOC(=O)N1C(=O)[C@@]2(c3cc(C#CC4=CCCCC4)ccc31)[C@H](C(N)=O)[C@H]1C(=O)O[C@H](c3ccccc3)[C@H](c3ccccc3)N1[C@@H]2c1ccc(O)cc1,0.744,-0.158 (inactive),0.116,0.117,0.433,1.83,0.322,1.3,0.302,1.11,0.753,1.18,0.671,0.958,0.886,0.58,-1.1,0.553,0.686,-1.98 (inactive)
O=C1OCC=C[C@H]2OC34C=CCN(CCN5CCOCC5)C(=O)[C@H]3N(CCO)C(=O)[C@@H]4[C@@H]12 (stereo not given in full),-0.263,0.198 (inactive),-0.0221,-0.208,0.764,-0.214,-0.194,0.457,0.0881,0.575,0.15,-0.204,-0.133,0.368,0.597,-0.219,0.587,1.41,0.0315,-0.602 (inactive)
[N-]=[N+]=Nc1ccccc1[C@H]1OC(c2ccc(OCCCO)cc2)=N[C@@]1(Cc1ccccc1)C(=O)N1CCOCC1,1.05,1.39 (inactive),0.223,0.132,0.523,2.89,1.09,1.29,0.311,1.14,2.22,1.21,0.68,0.974,1.38,1.66,-0.254,0.511,1.09,-5.58 (inactive)
COCCCNC(=O)[C@@H]1c2ccccc2C(=O)N(Cc2ccccc2OC)[C@H]1c1ccc(CO)cc1,0.459,0.414 (inactive),-0.0932,-0.155,0.711,1.36,-0.355,-0.268,0.447,0.948,2.1,0.133,0.503,-0.444,0.832,1.42,-0.374,1.07,0.701,1.43 (inactive)
C=CC[C@]1(C(=O)N2CCOCC2)N=C(c2ccc(OCCCO)cc2)O[C@H]1c1ccccc1N=[N+]=[N-],0.561,0.193 (inactive),0.298,-0.0896,0.751,2.77,0.647,1.29,-0.521,1.09,2.08,1.26,0.804,0.979,1.14,0.287,-0.0671,-0.0598,1.37,-10.7 (active)
CC(C)CN1C(=O)[C@@]2(c3ccc([N+](=O)[O-])cc3)CC(=O)N(C3CCCCC3)[C@@H]2c2ccc(CO)cc21,-0.124,0.659 (inactive),-0.357,-0.0241,0.77,-0.335,0.73,-0.859,-1.91,-0.895,-0.75,-1.07,-0.0035,-1.05,-1.29,-0.875,0.766,-0.919,0.428,0.791 (inactive)
CCOC(=O)C[C@H]1[C@H](OC(=O)c2ccc(C(=O)c3ccccc3)cc2)[C@@H](NC(=O)Cc2ccc(OC)cc2)c2cc(OCCCO)ccc2N1C(=O)c1ccc2ccccc2n1,0.701,0.0505 (inactive),-0.0445,-0.0868,0.151,1.34,0.493,1.09,-0.0473,0.818,0.325,0.727,-0.314,0.858,0.513,0.312,0.842,0.735,-0.028,-0.849 (inactive)
COCCCNC(=O)[C@]1(Cc2ccccc2)N=C(c2ccc(OCCCO)cc2)O[C@@H]1c1ccccc1CN=[N+]=[N-],0.999,-0.127 (inactive),0.16,0.266,0.694,3.21,0.465,1.28,-0.431,1.16,2.51,1.14,0.802,0.957,1.31,1.46,1.16,-0.0031,0.963,-0.932 (inactive)
